The values below come from PubChem BioAssay AID493169 (National Center for Advancing Translational Sciences (NCATS), 2011).

Records with an inconclusive call do not appear. Entries that show only a call come without a potency. Active and inactive are the calls of the source. Calls follow the shape of the dose curve; as a rule, active = well fitted inhibition curve with a large enough effect; inconclusive = small, poorly fitted or top-dose-only effect; inactive = flat fitted curve, though single readings scatter.
Potency is read from the fitted curve at half-maximal effect.

This test can be described thus: CHOP2 Reporter Counterscreen Assay for Inhibitors of Ubiquitin-specific Protease USP2a.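 Also: activated enterokinase alone at 50 pM in a cell-free format rather than USP2a or CHOP2; nearly all actives have a fitted effect of over 55% in size.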 Particulars: purified enterokinase, fluorogenic substrate, 485/531 nm; series mostly up to 38.3 µM. Put shortly: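 Fluorescence (485/531 nm) read 10 min after adding 25nM reporter substrate to 50 pM activated EK preincubated 30 min RT with compound; Tris pH 8.0/CaCl2/CHAPS buffer. Data normalized to buffer-alone inhibition; concentration-response curves fitted.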
For orientation: A counterscreen serves to expose hits that act by an unwanted route or on another target.
Consider `C=C(CCC(=O)c1ccccc1)C(=O)c1ccccc1`, for which the Potency entry was “inactive”.

Consider `COC(=O)c1nnn(-c2nonc2N)c1CSc1ccccn1`, for which the Potency result was “inactive”.

Take `COc1ccc(-c2nc(Cn3c(SCc4ccc(F)cc4)nc4ccncc43)c(C)o2)cc1OC`: the Potency result was “inactive”.

In the case of `COCCCNC(=O)C1CCN(c2nc(C)cc(C)n2)CC1`, the Potency result was “inactive”.

For `O=C(NN=Cc1ccc(N2CCOCC2)s1)c1ccc([N+](=O)[O-])cc1`, the Potency entry was “inactive”.

With `O=C1OC[C@@H]2CCCN2C(=O)[C@@H](CC(=O)N(CCO)Cc2ccccc2)C/C=C\C[C@@H]1Cc1ccc(F)cc1`, the Potency result was “inactive”.

With `Cn1c(=O)[nH]c(=O)c2c1nc(NCc1ccccc1)n2CCCc1ccccc1`, the Potency result is “inactive”.

With `CC1CC(C)CN(C(=O)CSc2nnc(-c3ccc(Cl)cc3)o2)C1` (stereo not given), the Potency entry is “inactive”.

Take `N#Cc1c(Nc2ccc(Cl)cc2)s[nH]c1=O`: the Potency result is “inactive”.

For the molecule `O=C(CSc1nnc(SCc2ccccc2)s1)N/N=C/C=C/c1ccco1`, the Potency was 2.51 µM (active).

Regarding `Cc1c(C(=O)Nc2ccc3c4c(cccc24)CC3)cccc1[N+](=O)[O-]`, the Potency result is “inactive”.

Turning to `CCOC(=O)N1CCN(C(=O)CN(c2ccc(Oc3ccccc3)cc2)S(C)(=O)=O)CC1`, the Potency entry was “inactive”.

For `O=C(OCC1OC(n2ncc(=O)[nH]c2=O)C(OC(=O)c2ccccc2)C1OC(=O)c1ccccc1)c1ccccc1` (stereo not given), the Potency is 7.94 µM (active).

On to `COc1ccc(C(=O)OCC(=O)c2c[nH]c3ccccc23)c(OC)c1`, for which the Potency entry was “inactive”.

Take `Cc1cc(NS(=O)(=O)c2ccc(Nc3nc(-c4ccc(C)c(C)c4)cs3)cc2)no1`: the Potency entry is “inactive”.

With `Cc1nc(N(C)C)c2sc(=S)n(C)c2n1`, the Potency entry was “inactive”.

Consider `O=C(Nc1nc(-c2ccco2)c(-c2ccco2)s1)c1ccc(F)cc1F`, for which the Potency is 10 µM (active).

Consider `Cc1ccc(C(=O)NCCNS(=O)(=O)c2ccccc2)cc1`, for which the Potency entry was “inactive”.

Turning to `CCOc1ccc(Cn2nnc(C(=O)NCc3ccccc3)c2N)cc1`, the Potency entry was “inactive”.

Take `Cc1ccc(C(=O)Nc2nnc(CC(=O)N/N=C/c3ccc(O)c(O)c3)s2)cc1`: the Potency is 2.82 µM (active).

Turning to `O=C(CCSCc1ccc(Cl)cc1)NCCc1ccccc1`, the Potency result was “inactive”.

On to `O=C(Nc1ncccc1Cl)c1cccc(F)c1`, for which the Potency result was “inactive”.

For `COc1cc(C2C(C#N)=C(N)Oc3c2ccc2ccccc32)ccc1OCC(=O)Nc1cccc(C)c1` (stereo not given), the Potency entry is “inactive”.

With `Cc1nc2n(n1)CC(O)CS2` (stereo not given), the Potency entry was “inactive”.

`O=C(NCC(c1cccnc1)N1CCN(c2ccc(F)cc2)CC1)OCc1ccccc1` (stereo not given): the Potency entry is “inactive”.

Consider `CCCCCCCCCCOC(=O)Cn1c(COc2ccccc2C)[n+](C)c2ccccc21`, for which the Potency was 5.62 µM (active).

With `COC(=O)c1ccc(NC(=O)CSC2=Nc3ccccc3C3CC=NN23)cc1` (stereo not given), the Potency entry is “inactive”.

For the molecule `O=C1CCCc2nc(N3CCN(c4ccccc4)CC3)ncc21`, the Potency result was “inactive”.

Turning to `CCCn1c(NC(=O)c2ccc(Br)cc2)nc2ccccc21`, the Potency result was “inactive”.

As for `CCCC(c1nnnn1Cc1ccc(OC)cc1)N1CCC(C(N)=O)CC1` (stereo not given), the Potency entry is “inactive”.

For the molecule `Cc1ccc(/C(N)=N/OC(=O)Oc2ccccc2)cc1`, the Potency entry was “inactive”.

With `CC(C)(C)C1CCc2nc(NC(=O)Cc3cn4ccsc4n3)sc2C1` (stereo not given), the Potency result was “inactive”.

`Cc1[nH]c2ccccc2c1C(c1ccccn1)c1c(C)[nH]c2ccccc12`: the Potency entry was “inactive”.

Take `O=C(Nc1cccc(S(=O)(=O)N2CCCC2)c1)c1cncc(Br)c1`: the Potency entry is “inactive”.

In the case of `COc1cc(/C=N/NC(=O)c2cc(-c3ccccc3)nc3ccccc23)ccc1O`, the Potency result is “inactive”.

On to `COc1ccc(-n2c(SCC(=O)N3CCN(c4ccccc4)CC3)nc3c(c2=O)SCC3)cc1`, for which the Potency entry is “inactive”.

For the molecule `CCOc1ccc(NC(=O)c2ccc(NC(=O)COC(=O)c3ccc(NC(=O)CC#N)cc3)cc2)cc1`, the Potency was 2.82 µM (active).

Regarding `O=C(C1CCCN(S(=O)(=O)c2cccc3cccnc23)C1)N1CCN(c2ccccc2F)CC1` (stereo not given), the Potency entry was “inactive”.

Take `Cc1cccc(NC(=S)NCc2ccc3c(c2)cc(C)n3C)c1C`: the Potency entry was “inactive”.

Take `C/C(Cn1nnc2ccccc21)=N\OC(=O)c1ccccc1C`: the Potency entry is “inactive”.
